The source of these data is PubChem BioAssay (NCI).

The structures appear in SMILES notation. Values joined by “and” are separate entries in the source; they are usually repeats but may differ in a detail not shown here. Equal entries are not always repeated. Compounds without any hit were thinned out: in the full panel of roughly 83,000, 20% have a hit.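 Negative percent growth values reflect cell death: -40 means 40% of the cells present at the start died, and -100 means all died.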 Unmarked numbers belong to inactive results. Active and inactive are the calls of the source. How the source made its calls: active means growth percent below 10; inactive means the rest.

This test deals with MDA-MB-468 breast. The test is described as follows: NCI-60 one-dose screen, 48 h (100 = growth as untreated, 0 = no growth, -100 = all killed). As to conditions: 10 µM unless noted.
As for `O=C(O)C1C(C(=O)O)C2(Cl)C(Cl)=C(Cl)C1(Cl)C2(Cl)Cl` (stereo not given), the growth was 105% and 113%. The figure for `CC(C)(C)N1CC1C#N` (stereo not given) is 97%; for `C[C@]12CC[C@H]3[C@@H](CC[C@]4(O)C[C@@H](O[C@@H]5O[C@H](CO)[C@@H](O[C@@H]6OC[C@@H](O)[C@H](O)[C@H]6O)[C@H](O)[C@H]5O)CC[C@]34C=O)[C@@]1(O)CC[C@@H]2C1=CC(=O)OC1` it is 38.7%; for `CCC(=O)OC1CCn2c1nc1c2C(=O)C(C)=C(N2CC2)C1=O` (stereo not given) it is 44.3%.

With `CCOC(=O)[C@@H](C)C[C@H](Cc1ccccc1)NC(=O)c1csc([C@@H](C[C@H](C(C)C)N(C)C(=O)[C@H](CC)NC(=O)[C@H]2CCCCN2C)OC(C)=O)n1`, the growth was 32.5%. `O=[N+]([O-])c1c(Br)sc(Br)c1[N+](=O)[O-]`: the growth was 1.55% (active).

For the compound `C[N+]12CCC34C5=CC(=O)C(=O)C=C5[N+]5(C)C(=O)CC6OCC=C(C1)C(CC32)C6C45` (stereo not given), the growth was 99.9%.

`CC(=O)O[C@@H]1CC[C@]2(C)[C@H]3CC[C@]4(C)C(=O)CC[C@H]4[C@@H]3C[C@@H]3SC(N)=N[C@@]32C1`: the growth was 29.6%.

Turning to `CCOC(=O)C1C(C=C(C)C)C1(C)C` (stereo not given), the growth is 107%. Take `CC[C@H](CC[C@@H](C)[C@H]1CC[C@H]2[C@@H]3CC[C@H]4C[C@]5(CC[C@]4(C)[C@H]3CC[C@]12C)OO[C@](C)(C(F)(F)F)O5)C(C)C`: the growth is 95.2%. As for `Cc1cc(Br)c([N+](=O)[O-])cc1[N+](=O)[O-]`, the figure is 58.4%; as for `CCCCCCCCCCCCCCCCCCOc1ccccc1COP(=O)(O)OOCC[N+](C)(C)C`, -40.1% (active); as for `CC[C@H](C)[C@H](NC(=O)[C@H]1CCCCN1C)C(=O)N(C)[C@H](C[C@@H](OC(C)=O)c1cccc(C(=O)N[C@@H](Cc2ccccc2)C[C@H](C)C(=O)OC)n1)C(C)C`, 40.9%. As for `Cc1ccc(S(=O)(=O)F)cc1C(=O)O`, the figure is 92.5%; as for `CCOC(=S)S[C@H]1C[C@@H]2[C@H](CC[C@]3(C)C(=O)CC[C@@H]23)[C@@]2(C)CCC(=O)C=C12`, 101%; as for `CCC1CCC(=O)O1` (stereo not given), 99.3% and 109%. As for `S=P(NC1CCCCC1)(N1CC1)N1CC1`, the figure is 103%; as for `C[C@]12CC[C@H]3[C@@H](C[C@@H]4SC(Nc5ccccc5)=N[C@@]45C/C(=N/O)CC[C@]35C)[C@@H]1CCC2=O`, 59.9%; as for `CCCCCCCC[N+]12CN3CN(CN(C3)C1)C2`, 93.4%. On to `C=CCc1cc2c(cc1OCC)OCO2`, for which the growth is 101%. As for `[Au+].[N-]=C=O.c1ccc(CN2[CH-]N(Cc3ccccc3)C(c3ccccc3)=C2c2ccccc2)cc1`, the figure is 72.7%; as for `C[C@]12CCc3sc(Nc4ccc(O)cc4)nc3C1=CC[C@@H]1[C@@H]2CC[C@]2(C)C(=O)CC[C@@H]12`, -36.9% (active); as for `O=C1NC(=O)C(O)(C2(O)C(=O)NC(=O)NC2=O)C(=O)N1`, 99.8%.

Regarding `N[C@@H](CCC(=O)CCl)C(=O)O`, the growth was 102% [20 µM]. As for `COc1ccc(O)c2c(=O)c3c(OC)cc4c(c3oc12)[C@@H]1C=CO[C@@H]1O4`, the figure is -63.2% (active); as for `[O-][n+]1ccccc1S`, 85.2%. As for `O=C1C=C(N2C3C4CCC(C4)C32)C(=O)C=C1c1ccccc1` (stereo not given), the growth was 16.9%. `COC(=O)[C@@H](C)C[C@H](Cc1ccccc1)NC(=O)c1csc([C@@H](C[C@H](C(C)C)N(C)C(=O)[C@H](C)NC(=O)[C@H]2CCCCN2C)OC(C)=O)n1`: the growth was 10.1%. `C[C@]12CC[C@@H]3c4ccc(Oc5nc(N6CC6)nc(N6CC6)n5)cc4CC[C@H]3[C@@H]1CCC2=O`: the growth is 30.4%.

As for `O=[N+]([O-])c1c(Cl)cc(Cl)c([N+](=O)[O-])c1Cl`, the growth is 15%. As for `[Cl][Hg][c]1cc[c]([Hg][Cl])o1`, the figure is -0.231% (active); as for `CN(C)c1ccc([N+](=O)[O-])c([N+](=O)[O-])c1`, 110% and 95.6%.

As to `C[CH2][Pb]([CH2]C)([CH2]C)[O]C(=O)c1ccc(N)cc1`, the growth was -11.9% (active). The figure for `ClCc1ccc(Cl)c(Cl)c1` is 90.7%; for `CC(=O)C1C(=O)N(C)C(=O)N(C)C1=O` it is 104%; for `COc1cc(/C=C\c2cc(OC)c(OC)c(OC)c2)cc(NS(=O)(=O)c2cccc(Cl)c2)c1OC` it is 47%. The figure for `CC(=O)O[C@H]1CC[C@H]2[C@@H]3CC=C4c5nc(-c6ccccc6)sc5CC[C@]4(C)[C@H]3CC[C@]12C` is 57.2%; for `CCCC(C)SP(=S)(SC(C)CCC)SC(C)CCC` (stereo not given) it is -25.4% (active). As for `CC[C@H](C)[C@H](NC(=O)[C@H]1CCCCN1C)C(=O)N(C)[C@H](CC(=O)c1nc(C(=O)N[C@@H](Cc2ccccc2)C[C@H](C)C(=O)O)cs1)C(C)C`, the figure is 62.3%; as for `COc1ccc(Nc2ccnc3cc(Cl)ccc23)cc1CN(CCCl)CCCl`, -58.6% (active).
